Compound activity (PubChem BioAssay)
Pf growth 96h: P. falciparum growth inhibition at 96 hours; P. falciparum luciferase reporter growth, 96 h; Potency, µM (doses to about 28.7 µM), for inactives: at the top dose activity change, negative = inhibition, hits mostly inhibitors; 320,000 compounds, 6.9% hits; note: potency is the fitted concentration of half-maximal effect; % is set by controls: 0 for no effect and ±100 for the full control effect
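Plates of compound plus infected erythrocytes (2% hematocrit, 0.05% parasitemia final) incubate 96 hours, 37 C, 5% CO2. Detection reagent added; reduced luminescence from the parasites' luciferase reporter flags inhibition.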
Shiga toxin inh: Shiga toxin inhibition; Vero cells, Shiga toxin protein synthesis inhibition reporter; inhibition, % at 38.7 µM; 290,000 compounds, 9.2% hits; in the data active = inhibition mostly above about 28%, no sharp cut-off; inactive = mostly below about 43%; note: 0% is about no effect
NS1 function inh: influenza NS1 inhibition; Potency, µM (highest dose often 46.1 µM), without a hit: at the highest dose activity, positive = more growth; 270,000 compounds, 0.4% hits; calls by dose curve; note: potency is the fitted concentration of half-maximal effect; actives are rising curves; nearly all actives have a fitted effect of over 50% in size
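S. cerevisiae expressing influenza A NS1, grown in glucose, washed, then diluted 1:100 into pH 6.0 -URA galactose medium with 23 nl compound. Growth recovery read as OD600; NS1-free strain serves as control.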
Pf growth 48h: inhibits P. falciparum growth in the first generation, 48 h | Potency, µM (highest dose often 28.7 µM), for inactives: at the top dose activity change, negative = inhibition, hits mostly inhibitors | 310,000 compounds, 5.9% hits | P. falciparum luciferase growth in erythrocytes, 48 h | AID 504832; note: potency is the fitted concentration of half-maximal effect; % is set by controls: 0 for no effect and ±100 for the full control effect
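A one-generation exposure of luciferase-tagged malaria parasites in RPMI 1640/Albumax erythrocyte culture, 37 C and 5% CO2. Inhibition is inferred from decreased luminescence after adding detection reagent.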
Cycloheximide cs: affects cycloheximide protein synthesis inhibition readout, counter-screen; cell reporter, cycloheximide protein synthesis inhibition counterscreen; max response, %; 300,000 compounds, 12% hits; AID 2314; in the data active = max response mostly above about 13%, no sharp cut-off; inactive = mostly below about 14%; note: read at 38.3 µM for the half of the compounds with a filed dose; 0% is about no effect
Numbers without * were called inactive; ? = inconclusive; nt = no result shown. Rows were chosen to be rich in hits. Some 21% of all compounds tested hit in one or more screens of this group. Unless noted, calls come from the whole dose curve; as a rule, active = well fitted inhibition curve with a large enough effect; inconclusive = small, poorly fitted or top-dose-only effect, or another doubt; inactive = no such curve, though single readings can be large or run the other way.

SMILES	Pf growth 96h	Shiga toxin inh	NS1 function inh	Pf growth 48h	Cycloheximide cs
COc1ccccc1-c1cc2nc(C)cc(C)n2n1	60%	57*	-4%	44%	17
CCOC(=O)C(=CNc1nc2ccc(C(=O)OCC)cc2s1)C(=O)OCC	25%	3	4%	6%	1
Cn1c(C(=O)N2CCc3ccccc3C2)cc2oc3ccccc3c21	12%	61*	-23%	107%	38*
COc1cc(C(=O)NCCC(=O)NC2CCC(C)CC2)cc(OC)c1OC (stereo not given)	10%	-9	6%	-16%	-5
Cc1cc(NC(=O)CSc2nnnn2Cc2ccccc2)no1	nt	-3	3%	-29%	-5
CCOC(=O)Cc1nnc(Nc2ccc(C)cc2)c2ccccc12	10µM*	29	18%	-6%	2
O=C(COc1ccccc1)Nc1nccs1	?	53*	0%	410%	30*
Cc1ccc2cn[nH]c2c1NC(N)=S	?	48*	nt	-6%	31
Cc1ccc(C(=O)Nc2cccc(C(=O)O)c2)cc1S(=O)(=O)N1CCOCC1	nt	39	9%	244%	24*
Cc1cc2[nH]c(=O)c(=O)[nH]c2cc1S(=O)(=O)NCc1ccccc1	1%	0	0%	-10%	5
C=CC(=O)Nc1sc2c(c1C(N)=O)CCCC2	40%	nt	nt	?	nt
O=C(NC(=O)N1CCN(c2cccc(Cl)c2)CC1)c1ccc(Cl)cc1	169%	18	-38%	25%	9
O=C(NC1CCCCC1)NC1(C(=O)NCCCN2CCOCC2)CCCCC1	22%	18	?	18%	-5
Cn1c(NC(=O)Cc2cccc3ccccc23)cc(=O)n(C)c1=O	-96%	-12	nt	3%	6
CC12CN3CC(C)(CN(C1)C3c1cc(Br)ccc1O)C2=O (stereo not given)	12%	-13	-4%	-7%	-6
O=C(N/N=C/c1ccc(OCc2ccccc2)cc1)c1ccco1	3.7µM*	55*	-62%	1.9µM*	36*
CCN(CC)CCCN1C(=O)C(=O)/C(=C(/O)c2ccc(C)cc2)C1c1ccccn1 (stereo not given)	3.3µM*	8	?	6%	-3
CN(C)S(=O)(=O)c1cccc(C(=O)Nc2ccccc2)c1	20%	42	3%	31%	15
c1csc(C2Nc3ccccc3-c3nc4ccccc4n32)c1 (stereo not given)	?	124*	-48%	?	52*
CCN(CC)c1ccc(/C=N/NC(=O)c2ccccn2)cc1	6%	44*	-7%	221%	26*
Cc1ccc(-c2n[nH]c(=S)c3ccccc23)cc1S(=O)(=O)NCC1CCCO1 (stereo not given)	4%	-6	-1%	-5%	-5
Fc1ccccc1N1CCN(CCCNc2ccc3nncn3n2)CC1	?	-14	-1%	nt	-4
O=C(NNC(=O)c1ccc(F)cc1F)c1ccc2c(c1)OCO2	200%	62*	nt	143%	48*
N/C(=N\OC(=O)/C=C/c1ccccc1)c1ccc(Cl)cc1	?	17	-4%	-11%	16*
CCCc1ccc2oc(C(=O)N3CCC(N4CCCC(O)C4)CC3)c(C)c2c1 (stereo not given)	-8%	13	-1%	?	13
SMILES	Pf growth 96h	Shiga toxin inh	NS1 function inh	Pf growth 48h	Cycloheximide cs
Cn1c(/C=C/c2cccc(Br)c2)nc2ccccc2c1=O	?	80*	-43%	?	46*
CCCCCn1c(CN2CCN(C(=O)c3ccco3)CC2)nc2c1c(=O)n(C)c(=O)n2C	?	-5	2%	9.3µM*	-5
CC(C)CC(NC(=O)C1CCC(=O)N1C(=O)OCc1ccccc1)C(=O)NC(Cc1ccccc1)C(N)=O (stereo not given)	7%	-6	-10%	10µM*	-1
Cc1[nH]nc(Sc2ccccn2)c1[N+](=O)[O-]	16%	44*	5%	34%	15
Cc1ccc(Cl)cc1NC(=S)N(Cc1ccco1)C(C)c1cccs1 (stereo not given)	?	6	nt	15µM*	0
Cn1nccc1C(=O)N(CCN1CCCCC1)CC1CCCN(C2CCCC2)C1 (stereo not given)	65%	23	-4%	-19%	23*
CC(C)OCCCn1c(-c2ccco2)nc2nc3ccccc3nc21	3.3µM*	21	-38%	?	13*
N#CC1(NC(=O)COC(=O)c2nc(Cl)c(Cl)c(N)c2Cl)CCCCC1	42%	nt	nt	13%	nt
